This is an account of results in PubChem BioAssay (NCATS).

Assay [1] addresses Cytochrome P450 1A2 (Homo sapiens) (UniProt P05177). Kind of assay: p450-cyp1a2 (AID 410; calls by dose curve). The gist of the method: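 Luminescent demethylation readout: Luciferin-ME (100uM, equal to Km) turned over by 20nM CYP1A2 for 60 min at room temperature after NADPH regeneration addition, following 10 min compound preincubation. Normalization used 57 uM furafylline as full inhibition.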

Assay [2] can be described thus: NFAT Signaling Pathway (AID 444; active = well fitted curve in either direction with a large enough effect, not every such curve was filed as active;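 note: carbachol stimulus at about its EC50 of 1 µM final; % is set by controls: 0 for no effect and ±100 for the full control effect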). The following applies: Jurkat NFAT-bla M1, carbachol, beta-lactamase ratio, 5 h. Put shortly:
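Read-out: CCF4 FRET ratio (460 nm/530 nm) after 1 h RT dye loading, used for %activity and AC50 from titration series. Cells: Jurkat NFAT-β-lactamase/M1 line, treated with compound plus 1 uM carbachol for 5 h, 37 °C.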

A short description of assay [3]: Stat Signaling Pathway (AID 446; active = well fitted curve in either direction with a large enough effect, not every such curve was filed as active;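 note: ME-180 cervical cancer cells given 40 pM IL-6 alongside compound; SIE-controlled beta-lactamase reporter measured as 460/530 nm FRET emission ratio; % is set by controls: 0 for no effect and ±100 for the full control effect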). Put shortly: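 FRET read-out (405 nm excitation, 460/530 nm emission) of a beta-lactamase reporter under a STAT-inducible element in ME-180 cervical carcinoma cells. Cells with compound receive 40 pM IL-6 for 5 h. Values are normalised to AC90 stimulation and AC90 JAK-inhibitor controls.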
Assay [4] deals with Mitogen-activated protein kinase 10 (Mus musculus) (UniProt Q61831). Kind of assay: JNK3 AlphaScreen Assay (AID 530; active = well fitted curve in either direction with a large enough effect, not every such curve was filed as active;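 note: kinase came from lysate of stimulated human HepG2 cells; signal reports phosphorylation of biotinylated GST-cJun 1-79 at Ser73 with 10 µM ATP; % is set by controls: 0 for no effect and ±100 for the full control effect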). The gist of the method: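 qHTS titrations with 15 min compound pre-incubation before adding ATP (10 uM final). Read-out: AlphaScreen of Ser73-phosphorylated biotin-GST-cJun using HepG2 lysate JNK3 activated by IL-1β and TNFα.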
The target of assay [5] is 3',5'-cyclic-AMP phosphodiesterase 4B (Homo sapiens) (UniProt Q07343). In words: qHTS Assay for Inhibitors of PDE-IV (AID 607; active = well fitted activation curve with a large enough effect in the main read-out, with a control signal flat, not every such curve was filed as active; note: % of control where 0% means no effect). The gist of the method: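 Cell-based read-out of cAMP via a modified cyclic nucleotide-gated channel and membrane potential dye (535/590 nm) in HEK293 cells expressing PDE4 endogenously. Compounds tested up to 22.9 uM final; 100 uM RO 20-1724 reference.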
3',5'-cyclic-AMP phosphodiesterase 4B (Homo sapiens), sequence (Q07343 whole entry, looked up): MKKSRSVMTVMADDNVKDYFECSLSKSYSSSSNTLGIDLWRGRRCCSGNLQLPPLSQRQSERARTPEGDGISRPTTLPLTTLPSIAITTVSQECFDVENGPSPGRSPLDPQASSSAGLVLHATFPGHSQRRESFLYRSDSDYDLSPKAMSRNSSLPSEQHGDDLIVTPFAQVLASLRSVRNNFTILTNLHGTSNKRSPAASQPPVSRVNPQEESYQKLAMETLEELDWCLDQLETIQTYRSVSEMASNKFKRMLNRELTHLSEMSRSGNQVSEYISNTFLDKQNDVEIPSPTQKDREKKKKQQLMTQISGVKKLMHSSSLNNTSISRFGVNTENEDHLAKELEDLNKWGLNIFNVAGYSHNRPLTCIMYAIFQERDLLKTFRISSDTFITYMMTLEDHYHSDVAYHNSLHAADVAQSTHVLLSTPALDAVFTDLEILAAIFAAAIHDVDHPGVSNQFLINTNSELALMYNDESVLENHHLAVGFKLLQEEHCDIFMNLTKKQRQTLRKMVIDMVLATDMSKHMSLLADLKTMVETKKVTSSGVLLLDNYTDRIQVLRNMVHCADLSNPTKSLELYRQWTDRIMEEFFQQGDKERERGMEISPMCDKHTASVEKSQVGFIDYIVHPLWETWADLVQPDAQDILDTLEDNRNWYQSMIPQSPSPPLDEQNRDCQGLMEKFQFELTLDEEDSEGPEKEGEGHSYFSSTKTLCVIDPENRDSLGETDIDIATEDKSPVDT
Background: Quantitative high-throughput screening tests each substance at several concentrations.

A short description of assay [6]: qHTS Assay for Lipid Storage Modulators (AID 1519; calls by dose curve). The conditions noted are these: Drosophila S3 cells, BODIPY lipid droplet/cell ratio, laser cytometry, cells loaded with oleic acid. Put shortly:
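Cells seeded at 5,000 per well were treated with compounds over a concentration series and loaded with oleic acid (400 uM, as added). Lipid droplet fluorescence (488 nm excitation, 500-530 nm channel) was read by laser-scanning cytometry and normalized to 20 uM Triacsin C.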

The target of assay [7] is Ubiquitin carboxyl-terminal hydrolase 1 (Homo sapiens) (UniProt O94782). In words: Inhibitors of USP1/UAF1: Pilot qHTS (AID 504865).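 Note: rhodamine fluorescence freed from ubiquitin-rhodamine substrate followed over time; top concentration of the series differs between compounds; % is set by controls: 0 for no effect and ±100 for the full control effect; nearly all actives have a fitted effect of over 35% in size.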 Put shortly:
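USP1/UAF1 complex (1nM) preincubated with compound 15 min at room temperature, then Ub-Rho substrate (150nM final) added. Fluorescence read kinetically at 480/540 nm, 6 reads every 60 seconds. Buffer: 50mM HEPES pH 7.8, 0.5mM EDTA, 0.1 mg/ml BSA, 1mM TCEP, 0.01% Tween-20.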

In assay [8] the target is DNA dC->dU-editing enzyme APOBEC-3G (Homo sapiens) (UniProt Q9HC16). In words: qHTS for inhibitors of Vif-A3G interactions: Validation (AID 588379). Note: 0% is about no effect. Put shortly:
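Yellow fluorescence (Ex 488, Em 500-530) of Vif-coexpressing HeLa A3G-eYFP cells, scanned by Acumen cytometer, reports blocked A3G degradation. Cells plated at 700/well overnight at 37 deg C before compound addition, then a further overnight compound incubation at 37 deg C.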

The test system of assay [9] is Zika virus NS2B-NS3 protease. In words: Primary screen GU AMC qHTS for Zika virus inhibitors (AID 1347154).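 Note: 0% = no-inhibitor control and -100% = no-enzyme control; nearly all actives have a fitted effect of over 70% in size.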 Put shortly: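 Fluorogenic AMC-substrate cleavage by noncovalent NS2B-NS3 protease complex (25 nM, pH 8.0 Tris buffer with Tween 20) followed for 15 minutes at room temperature (~20% conversion). Percent inhibition from ex340/em450 signal change, fitted by 4-parameter Hill equation.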

The nature of assay [10]: Primary qHTS for small molecule stabilizers of the endoplasmic reticulum resident proteome: Secreted ER Calcium Modulated Protein (SERCaMP) assay (AID 1508630). Note: % is set by controls: 0 for no effect and ±100 for the full control effect. The gist of the method: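 The SH-SY5Y reporter protocol was run at 3 concentrations up to 38.3 uM (primary) or 11 concentrations (follow-up): 16 h compound, 100 nM thapsigargin for 4 h, then extracellular luciferase luminescence.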

The target of assay [11] is Glucocorticoid receptor (Homo sapiens) (UniProt P04150). In words: GR-GFP Redistribution (AID 450;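 active = compounds whose dose series gives a full or clear partial fitted curve of increased nuclear translocation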; note: potency is the fitted concentration of half-maximal effect). The conditions noted are these: U2OS GR-GFP nuclear translocation, laser cytometry, 2 h.
Glucocorticoid receptor (Homo sapiens), sequence (P04150 whole entry, looked up): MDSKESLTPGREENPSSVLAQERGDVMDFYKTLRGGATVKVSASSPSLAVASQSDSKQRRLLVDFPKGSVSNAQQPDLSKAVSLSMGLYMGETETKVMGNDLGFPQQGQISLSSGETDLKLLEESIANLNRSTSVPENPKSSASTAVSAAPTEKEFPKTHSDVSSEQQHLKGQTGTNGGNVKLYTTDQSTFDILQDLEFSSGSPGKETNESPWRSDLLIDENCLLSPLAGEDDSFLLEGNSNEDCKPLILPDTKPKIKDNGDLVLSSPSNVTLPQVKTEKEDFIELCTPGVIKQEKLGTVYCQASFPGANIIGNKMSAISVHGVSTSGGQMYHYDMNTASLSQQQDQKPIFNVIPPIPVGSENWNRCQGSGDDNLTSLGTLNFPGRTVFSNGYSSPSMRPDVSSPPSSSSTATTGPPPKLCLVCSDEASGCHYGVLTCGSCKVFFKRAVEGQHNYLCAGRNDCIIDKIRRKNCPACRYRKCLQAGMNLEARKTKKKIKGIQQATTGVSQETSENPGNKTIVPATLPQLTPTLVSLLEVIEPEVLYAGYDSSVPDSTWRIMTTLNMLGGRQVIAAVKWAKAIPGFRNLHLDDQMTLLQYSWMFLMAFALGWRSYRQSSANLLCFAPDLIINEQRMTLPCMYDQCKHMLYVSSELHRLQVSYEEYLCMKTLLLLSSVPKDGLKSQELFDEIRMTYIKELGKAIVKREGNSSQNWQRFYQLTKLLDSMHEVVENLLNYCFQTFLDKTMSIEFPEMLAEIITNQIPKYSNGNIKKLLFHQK
For assay [12], the target named is Guanine nucleotide-binding protein G(i) subunit alpha-1 (Homo sapiens) (UniProt P63096). Kind of assay: qHTS Assay for Inhibitors of RGS12 GoLoco Motif Activity (Green Fluorophore) (AID 879).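 Note: 0% = labeled peptide with Gαi1 and full inhibition = labeled peptide alone without protein; negative values mean loss of peptide binding seen as reduced polarization.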 Put shortly: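 A drop in FITC polarization marked displacement of the FITC-tagged RGS12 GoLoco peptide (10 nM) from Gαi1 (50 nM). Compounds were incubated 10 min at room temperature in Tris pH 7.5 buffer containing 150 mM NaCl, 0.1 mM GDP and 0.05% NP40; unlabeled peptide titration served as control.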
Guanine nucleotide-binding protein G(i) subunit alpha-1 (Homo sapiens), sequence (P63096 whole entry, looked up): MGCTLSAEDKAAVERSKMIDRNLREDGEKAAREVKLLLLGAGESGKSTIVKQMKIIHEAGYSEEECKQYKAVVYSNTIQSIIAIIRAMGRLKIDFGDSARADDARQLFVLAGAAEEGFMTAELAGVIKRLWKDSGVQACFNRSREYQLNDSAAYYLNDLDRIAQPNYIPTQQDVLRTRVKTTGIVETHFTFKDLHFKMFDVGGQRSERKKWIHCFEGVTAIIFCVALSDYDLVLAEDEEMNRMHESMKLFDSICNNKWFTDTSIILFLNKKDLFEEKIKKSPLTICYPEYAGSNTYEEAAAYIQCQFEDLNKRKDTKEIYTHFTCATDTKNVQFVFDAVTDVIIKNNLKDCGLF

Assay [13] has as its target Pyruvate kinase (Leishmania mexicana) (UniProt Q27686). Kind of assay: qHTS Validation Assay for Inhibitors of Leishmania Mexicana Pyruvate Kinase (AID 945).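 Note: 0% = DMSO only neutral control wells.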 Put shortly: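 Compounds are tested as eight-point concentration series. Reactions contain 0.2 nM LmPYK E451W, 0.5 mM PEP, 0.1 mM ADP, 7 mM MgCl2 and 50 mM KCl at pH 7.2, run 1 h at room temperature, then read by PKLight luminescence.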

Assay [14] addresses Pyruvate kinase PKM (Homo sapiens) (UniProt P14618). Kind of assay: qHTS Assay for Activators of Human Muscle Pyruvate Kinase (AID 954; active = well fitted curve in the direction sought with a large enough effect, not every such curve was filed as active;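 note: 0% = uninhibited enzyme and -100% = no enzyme or full thiadiazolimine inhibition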). Put shortly: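 ATP production by PKM2 detected via luciferase luminescence after 1 h room-temperature reaction (0.1 nM enzyme, PEP at Km 0.5 mM, ADP 0.1 mM, pH 7.2 imidazole buffer). Inhibition scaled to no-enzyme control; activation referenced to 0.3 nM enzyme wells.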

For assay [15], the target named is Alpha-galactosidase (Coffea arabica) (UniProt Q42656). Kind of assay: Counterscreen for Glucocerebrosidase Inhibitors: qHTS Assay for Coffee Bean alpha-Galactosidase at pH 4.5 (AID 957).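 Note: plate controls were enzyme alone for no effect and no enzyme for full effect.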 The gist of the method:
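Fluorogenic qHTS at pH 4.5 (citrate buffer with Tween-20): 2 nM enzyme, 80 uM 4-MU-alpha-galactoside substrate, compound titrated 0.7 nM to 77 uM, 20 min room temperature. Glycine/NaOH stop; 4-MU read Ex 365/Em 440; Hill-equation AC50 against no-enzyme and enzyme controls.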
(In general: A counterscreen serves to expose hits that act by an unwanted route or on another target.)

For assay [16], the target named is Alpha-galactosidase A (Homo sapiens) (UniProt P06280). In words: Counterscreen for Glucocerebrosidase Inhibitors: qHTS Assay for Human alpha-Galactosidase at pH 4.5 (AID 992). Note: 0% is about no effect. Put shortly: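 Fluorogenic 1536-well qHTS at pH 4.5 (citrate, Tween-20): 2 nM enzyme, 80 uM 4-MU-alpha-galactoside, 20 min room temperature, NaOH/glycine stop. Titration 0.7 nM to 77 uM, data normalized to no-enzyme and full-activity controls, Hill-fitted AC50.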
Alpha-galactosidase A (Homo sapiens), sequence (P06280 whole entry, looked up): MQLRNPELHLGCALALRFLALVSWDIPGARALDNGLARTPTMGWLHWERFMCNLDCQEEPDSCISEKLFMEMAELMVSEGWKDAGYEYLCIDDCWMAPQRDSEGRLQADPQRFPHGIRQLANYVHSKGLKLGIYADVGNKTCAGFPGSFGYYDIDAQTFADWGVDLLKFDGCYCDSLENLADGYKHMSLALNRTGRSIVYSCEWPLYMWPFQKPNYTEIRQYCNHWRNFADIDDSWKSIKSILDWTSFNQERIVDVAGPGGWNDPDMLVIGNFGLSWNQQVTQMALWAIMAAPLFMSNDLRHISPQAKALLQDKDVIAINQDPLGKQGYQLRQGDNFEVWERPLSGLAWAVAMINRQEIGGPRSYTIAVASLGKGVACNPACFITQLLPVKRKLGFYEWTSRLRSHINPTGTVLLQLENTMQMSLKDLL

The target of assay [17] is alpha-glucosidase (Oryza sativa, rice) (UniProt Q653V4). In words: Counterscreen for Glucocerebrosidase Inhibitors: qHTS Assay for Rice alpha-Glucosidase at pH 5.0 (AID 997).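 Note: 0% = full activity with enzyme and -100% = basal without enzyme.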 The gist of the method: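 Endpoint fluorogenic assay at pH 5.0: compounds (0.7 nM to 77 uM) titrated against 4 nM rice enzyme and 400 uM 4-MU-alpha-glucoside for 20 min at room temperature; NaOH/glycine stop, read ex 365/em 440 nm, Hill-fitted AC50.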

Assay [18] addresses Muscarinic acetylcholine receptor M1 (Rattus norvegicus) (UniProt P08482). Kind of assay: qHTS Assay for Antagonists of Acetylcholine Muscarinic M1 Receptor: Measurement of IP-One Response (AID 944). Note: nearly all actives have a fitted effect of over 75% in size. Put shortly: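 IP1 accumulation measured via TR-FRET between d2-IP1 and Eu-cryptate anti-IP1 antibody after carbachol (200 nM, EC80) stimulation for 30 min; rat M1-transfected CHO cells received compound 10 min before agonist.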

The target in assay [19] is Alpha-galactosidase (Coffea arabica) (UniProt Q42656). Kind of assay: Counterscreen for Glucocerebrosidase Inhibitors: qHTS Assay for Coffee Bean alpha-Galactosidase at pH 5.9 (AID 998).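 Note: plate controls were uninhibited enzyme for no effect and no-enzyme basal signal for full effect.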 The gist of the method:
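Fluorogenic 4-MU substrate hydrolysis, 80 uM substrate and 2 nM coffee bean alpha-galactosidase, pH 5.9 citrate buffer, 20 min at room temperature, then NaOH/glycine stop. Titration 0.7 nM–77 uM, normalized to no-enzyme and enzyme controls, AC50 via Hill equation.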

[20] abbreviates: measured here: cell count channel max response.
Where [21] appears, read: measured here: lipid channel max response.

Several values for one entry are separate records, joined by “and”; a condition that tells them apart may be missing. Equal values may be shown once. Inconclusive results are not listed. Activity calls are given as the source filed them. Unless noted, calls come from the whole dose curve; as a rule, active = well fitted curve in the direction sought with a large enough effect; inconclusive = small, poorly fitted or top-dose-only effect, or another doubt; inactive = no such curve, though single readings can be large; an effect the other way counts as inactive or inconclusive. Where a SMILES comes first, the peptide text is derived from it. Some results are limits rather than exact numbers.

Ubiquitin carboxyl-terminal hydrolase 1 (Homo sapiens), sequence (O94782 whole entry, looked up): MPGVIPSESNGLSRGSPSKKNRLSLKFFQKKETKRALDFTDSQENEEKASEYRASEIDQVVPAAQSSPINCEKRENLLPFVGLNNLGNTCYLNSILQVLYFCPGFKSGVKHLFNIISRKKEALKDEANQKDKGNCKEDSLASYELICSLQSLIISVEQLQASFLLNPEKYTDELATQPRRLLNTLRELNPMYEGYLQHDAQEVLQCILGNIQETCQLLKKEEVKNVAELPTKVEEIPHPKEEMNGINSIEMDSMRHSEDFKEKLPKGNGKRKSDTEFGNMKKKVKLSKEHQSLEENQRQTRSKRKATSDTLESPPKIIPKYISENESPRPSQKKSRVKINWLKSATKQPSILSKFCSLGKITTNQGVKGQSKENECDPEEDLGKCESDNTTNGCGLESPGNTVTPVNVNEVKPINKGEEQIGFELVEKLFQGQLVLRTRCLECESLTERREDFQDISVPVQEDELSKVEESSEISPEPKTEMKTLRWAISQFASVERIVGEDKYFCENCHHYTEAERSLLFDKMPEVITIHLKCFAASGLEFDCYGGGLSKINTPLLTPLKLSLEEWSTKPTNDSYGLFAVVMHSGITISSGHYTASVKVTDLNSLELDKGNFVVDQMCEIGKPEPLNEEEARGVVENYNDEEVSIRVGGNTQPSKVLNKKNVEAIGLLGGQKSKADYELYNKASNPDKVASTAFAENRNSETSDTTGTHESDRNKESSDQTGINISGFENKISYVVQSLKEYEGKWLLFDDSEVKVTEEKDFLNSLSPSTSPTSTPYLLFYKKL
Cytochrome P450 1A2 (Homo sapiens), sequence (P05177 whole entry, looked up): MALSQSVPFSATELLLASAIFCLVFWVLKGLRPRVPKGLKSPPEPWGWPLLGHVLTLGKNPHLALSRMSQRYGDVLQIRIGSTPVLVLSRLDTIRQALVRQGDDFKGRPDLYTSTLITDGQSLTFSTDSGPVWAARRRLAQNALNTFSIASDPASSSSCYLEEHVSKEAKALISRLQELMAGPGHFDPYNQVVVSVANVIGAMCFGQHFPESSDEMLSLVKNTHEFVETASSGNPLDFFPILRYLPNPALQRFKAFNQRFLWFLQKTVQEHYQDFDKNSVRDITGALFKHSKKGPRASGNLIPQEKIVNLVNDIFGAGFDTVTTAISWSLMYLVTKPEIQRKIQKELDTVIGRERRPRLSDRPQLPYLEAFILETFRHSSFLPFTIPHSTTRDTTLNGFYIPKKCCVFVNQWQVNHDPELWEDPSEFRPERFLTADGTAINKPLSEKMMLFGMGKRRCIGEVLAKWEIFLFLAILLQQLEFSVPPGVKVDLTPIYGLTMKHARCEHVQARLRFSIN
DNA dC->dU-editing enzyme APOBEC-3G (Homo sapiens), sequence (Q9HC16 whole entry, looked up): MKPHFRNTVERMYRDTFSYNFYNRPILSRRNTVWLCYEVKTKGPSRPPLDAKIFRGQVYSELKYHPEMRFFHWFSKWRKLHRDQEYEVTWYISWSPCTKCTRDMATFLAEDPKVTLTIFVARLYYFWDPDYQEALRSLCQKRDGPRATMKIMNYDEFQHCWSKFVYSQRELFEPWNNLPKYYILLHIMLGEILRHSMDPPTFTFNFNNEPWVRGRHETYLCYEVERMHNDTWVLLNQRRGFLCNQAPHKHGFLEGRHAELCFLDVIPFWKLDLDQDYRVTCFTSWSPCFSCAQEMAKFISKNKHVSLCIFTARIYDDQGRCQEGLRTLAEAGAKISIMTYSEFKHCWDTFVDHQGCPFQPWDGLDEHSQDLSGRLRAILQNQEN
Pyruvate kinase (Leishmania mexicana), sequence (Q27686 2-499 E452W): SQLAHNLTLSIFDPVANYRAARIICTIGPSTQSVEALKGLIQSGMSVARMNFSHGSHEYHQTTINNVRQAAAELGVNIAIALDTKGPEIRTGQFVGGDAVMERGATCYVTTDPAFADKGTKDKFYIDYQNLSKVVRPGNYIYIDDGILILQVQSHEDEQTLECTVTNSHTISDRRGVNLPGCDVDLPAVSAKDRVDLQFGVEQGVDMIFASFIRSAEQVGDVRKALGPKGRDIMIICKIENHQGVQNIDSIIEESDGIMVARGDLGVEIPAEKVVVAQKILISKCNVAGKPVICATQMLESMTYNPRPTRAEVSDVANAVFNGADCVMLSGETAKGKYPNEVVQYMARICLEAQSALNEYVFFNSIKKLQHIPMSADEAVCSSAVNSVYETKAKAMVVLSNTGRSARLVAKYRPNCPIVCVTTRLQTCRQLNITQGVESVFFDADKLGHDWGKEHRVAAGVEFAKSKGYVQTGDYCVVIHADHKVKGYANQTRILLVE
Alpha-galactosidase (Coffea arabica), sequence (Q42656 whole entry, looked up): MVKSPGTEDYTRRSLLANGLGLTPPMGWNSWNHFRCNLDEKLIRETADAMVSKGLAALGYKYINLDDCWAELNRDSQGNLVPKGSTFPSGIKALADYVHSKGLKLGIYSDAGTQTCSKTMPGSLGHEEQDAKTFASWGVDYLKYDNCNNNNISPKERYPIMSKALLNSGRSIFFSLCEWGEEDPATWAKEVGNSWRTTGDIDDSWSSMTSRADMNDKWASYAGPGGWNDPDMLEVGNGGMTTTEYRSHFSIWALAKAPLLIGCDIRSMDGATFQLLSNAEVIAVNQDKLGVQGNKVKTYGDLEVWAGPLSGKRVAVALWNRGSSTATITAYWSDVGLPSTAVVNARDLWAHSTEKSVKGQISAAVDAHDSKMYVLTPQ

In the case of `C[C@]12N[C@@H](Cc3ccccc31)c1ccccc12`, the Potency entry in [1], in assay [5], in assay [7], in assay [8], in assay [9] and in assay [10] was “inactive” in each case. For the same molecule, the activity change, negative = inhibition is -0.0371% (inactive) and -7.29% (inactive) in [2] (at 17.2 µM (top of the series)); 1.12% (inactive) and -0.257% (inactive) in assay [6] (at 25.7 µM (top of the series)); 2.32% (inactive) and -0.0802% (inactive) in [6] (at 57.5 µM (top of the series)). For the same molecule, the molecule was classed as inactive in assay [3] and in [4]. The max response in [6] (setting [20]) was 11.5% [middle of 4 runs]; in assay [6] (setting [21]), 12.1% [middle of 4 runs].

Regarding `CCOc1cncc(/C=C/CCNC)c1`, the Potency result in assay [9] and in [10] was “inactive” each time.

Regarding `c1ccc(C2CNCc3ccccc32)cc1` (stereo not given), the Potency entry in assay [9] and in assay [10] was “inactive” throughout.

With `COc1ccc(-n2nc(C(F)(F)F)cc2-c2ccc(Cl)cc2)cc1`, the values for the activity change, negative = inhibition in [2] (at 38 µM (top of the series)) and in assay [6] (at 57.5 µM (top of the series)) were -91.5% (active) and -0.483% (inactive), respectively. The outcome in [3], in [12], in [13], in assay [14], in assay [15] and in assay [16] was inactive. Further, the molecule was classed as inactive in assay [17]. Moreover, the Potency in assay [11] is > 46 µM (inactive). For the same molecule, the results for the max response in assay [6] (setting [20]) and in assay [6] (setting [21]) were -38.3% and -37.8%, respectively. Moreover, the Potency result in assay [9] and in assay [10] was “inactive” each time.

`N[C@H](CCP(=O)(O)O)C(=O)O`: the activity change, negative = inhibition in [2] (at 38 µM (top of the series)) was 13.5% (inactive); in assay [6] (at 57.5 µM (top of the series)), 2.56% (inactive). Also, the call in assay [3], in [4], in [12], in [13], in [14] and in [16] was inactive. The molecule was classed as inactive in [17] and in assay [19]. In addition, the Potency in [11] is > 46 µM (inactive). Moreover, the Potency entry in [5], in [18], in assay [7], in assay [8], in [9] and in assay [10] was “inactive” throughout. Also, the max response in assay [6] (setting [20]) came out at 21.6%; in assay [6] (setting [21]) it was 21.4%.

Regarding `CC1CC2CCC(O2)C(C)C(=O)OC(C)CC2CCC(O2)C(C)C(=O)OC(C)CC2CCC(O2)C(C)C(=O)OC(C)CC2CCC(O2)C(C)C(=O)O1` (stereo not given), the Potency entry in [9] and in [10] was “inactive” each time.

For the molecule `C[C@H](NC(=O)[C@@H](N)Cc1ccc(O)cc1)C(=O)N[C@@H](Cc1ccccc1)C(=O)N[C@@H](Cc1ccccc1)C(N)=O` (H-YAFF-NH2), the activity change, negative = inhibition in assay [9] is 0.112% [at 6.83 µM] (inactive); in assay [10] it was -10.3% [at 3.88 µM] (inactive).

As for `C[C@]12CC[C@H]3[C@@H](C[C@H](F)C4=CC(=O)CC[C@@]43C)[C@@H]1CC[C@@H]2O`, the Potency entry in assay [9] and in [10] was “inactive” in each case.

Regarding `CCCCC/C=C\C=C\[C@H](CCCCCCCC(=O)O)OO`, the activity change, negative = inhibition was -1.43% [at 0.59 µM] (inactive) in assay [9] and -24.7% [at 0.478 µM] (inactive) in assay [10].

Turning to `CCCC[C@H]1C(=O)O[C@H](C)[C@H](NC(=O)c2cccc(NC=O)c2OC)C(=O)O[C@@H](C)[C@@H]1OC(=O)CC(C)C`, the Potency result in assay [9] and in assay [10] was “inactive” throughout.

For the molecule `CSCC[C@H](NC(=O)[C@H](Cc1ccccc1)NC(=O)CNC(=O)CNC(=O)[C@@H](N)Cc1ccc(O)cc1)C(=O)O`, the results for the activity change, negative = inhibition in [9] and in [10] were -0.9% [at 6.83 µM] (inactive) and -26.7% [at 3.88 µM] (inactive), respectively.

For the molecule `CCCCCCCCCCCCCCCCOC[C@@H](O)COP(=O)([O-])OCC[N+](C)(C)C`, the activity change, negative = inhibition in assay [9] was 3.47% [at 6.83 µM] (inactive); in [10], 13.1% [at 3.88 µM] (inactive).

For the molecule `C[C@H](N)C(=O)N[C@@H](C)C(=O)N[C@@H](Cc1ccccc1)C(=O)CCl` (HELM PEPTIDE1{A.A.F.[ClC[*:1]]}$$$$V2.0), the Potency entry in assay [9] and in assay [10] was “inactive” each time.

As to `CC1(C)[C@@H](O)C[C@H]2[C@](C)(O)[C@@H]3CC[C@H]4[C@@H](O)[C@@]3(C[C@@H](O)[C@@]21O)C[C@@]4(C)O`, the Potency result in assay [9] and in assay [10] was “inactive” throughout.

With `COc1ccc2[nH]cc(CCNCc3ccc(Br)cc3)c2c1`, the Potency result in [9] and in assay [10] was “inactive” each time.
